The values that follow come from PubChem BioAssay.

A short description of experiment [1]: inhibitors of TNFa-induced NFkB p65 translocation, primary screen, imaging, HUVEC, MLSMR starter and 10KST1 sets (AID 438;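 active = inhibition above 20% together with a positive visual image hit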;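 note: compound added about 3h40 before a 20 min TNFalpha stimulation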;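 for inhibition: signal is the nuclear over cytoplasmic p65 intensity ratio per well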). To be noted: HUVEC TNFa-induced p65 nuclear translocation; cell count: measured here: nuclei count (cytotoxicity indicator), at 2.08 µM; inhibition: at 2 µM, stronger effect = higher value, 0% TNFa-plus-vehicle, 100% no-TNFa wells.
Experiment [2] is described as follows: inhibitors of mutant huntingtin aggregation, primary screen, imaging, exon1htt(103Q)mCFP cells, high-content imaging (AID 483;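 active = visual image review flags a hit and inhibition of aggregation exceeds 20%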;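 note: compound exposure lasted 3 days before fixation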;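 for nuclei count: percent of the per-plate median nuclei count of sample wells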). To be noted: exon1htt(103Q)mCFP cell line, aggregate imaging, at 2 µM; inhibition of aggregation: stronger effect = higher value; nuclei count: measured here: cell count, toxicity.
A short description of experiment [3]: inhibitors of E-selectin induction by TNFa, primary screen, imaging, HUVEC, immunofluorescence, MLSMR starter and 10KST1 sets (AID 487).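 For inhibition: signal is fraction of cell area covered by stained E-selectin grains.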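 For nuclei count: 100% = median nuclei count of all wells on the same plate.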 The conditions noted are these: HUVEC TNFalpha-induced E-selectin immunofluorescence imaging, at 2 µM; inhibition: stronger effect = higher value; nuclei count: measured here: cell number, toxicity.
Experiment [4] concerns the target Voltage-gated potassium channel subunit beta-2 (Rattus norvegicus) (UniProt P62483). Description: KvBeta enzyme negative modulators, primary screen, biochemical, NADPH fluorescence (AID 622;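 active = fluorescence slope higher than the sample average by over 3 SD, cut at about -0.22 in these data, passing the limit was not always enough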;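 note: slope of raw intensity against log time taken from 70 to 1610 s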). To be noted: recombinant KvBeta, 4-cyanobenzaldehyde reduction, at 10 µM, stronger effect = higher value.
The target is the same in experiment [5]. Description: KvBeta positive modulators, primary screen, biochemical, NADPH fluorescence (AID 623;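 active = NADPH fluorescence slope more negative than the mean of all samples by about 3 SD, 99.7% confidence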;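 note: fluorescence intensity change per second fitted from 20 to 320 s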). The conditions noted are these: Recombinant KvBeta, NADPH fluorescence decrease slope, 10 min; at 10 µM; stronger effect = lower value.
Experiment [6] addresses Alpha-2C adrenergic receptor (Homo sapiens) (UniProt P18825). Description: modulators of alpha2C/GIRK thallium flux, primary screen, cell-based, HEK293 alpha2C/GIRK1/2 (AID 624;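 active = fluorescence slope after compound addition differing from the mean of all screened samples at 99.7% confidence, in either direction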;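 note: slope of fluorescence ratio to pre-addition baseline per second over 15 to 24 s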). The conditions noted are these: thallium flux BTC fluorescence, at 10 µM, actives lie on both sides.
Experiment [7] can be described thus: inhibitors of Sendai virus-induced IRF3 signaling, primary screen, TLR/RLR signaling modifier project, cell-based, Sendai virus stimulus, luciferase, 10K MLSCN set (AID 602276;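 active = inhibition at or above 50% at 10 µM; inactive = inhibition below 50%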;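 note: firefly luciferase from ISG56 promoter only with Renilla not read in this screen; 0% = Sendai virus plus DMSO and 100% = medium plus DMSO without virus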). To be noted: HEK293 RL24 IRF3 luciferase reporter, at 10 µM, stronger effect = higher value.
A short description of experiment [8]: inhibitors of poly I:C-induced TLR3 signaling, primary screen, cell-based, poly I:C stimulus, luciferase, 10K MLSCN set (AID 602277;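 active = inhibition of the reporter signal at or above 50%; inactive = inhibition below 50%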). To be noted: HEK293-TLR3 RL24 IRF3 luciferase reporter, at 10 µM, stronger effect = higher value.

The source made the active and inactive calls.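 Rule for the calls, unless noted: active = visually confirmed hit in the image check and inhibition above 20%; inconclusive = visually confirmed hit but inhibition not above 20%; inactive = no visual hit in the image check.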

Chain of Voltage-gated potassium channel subunit beta-2 (Rattus norvegicus) (P62483 whole entry, looked up): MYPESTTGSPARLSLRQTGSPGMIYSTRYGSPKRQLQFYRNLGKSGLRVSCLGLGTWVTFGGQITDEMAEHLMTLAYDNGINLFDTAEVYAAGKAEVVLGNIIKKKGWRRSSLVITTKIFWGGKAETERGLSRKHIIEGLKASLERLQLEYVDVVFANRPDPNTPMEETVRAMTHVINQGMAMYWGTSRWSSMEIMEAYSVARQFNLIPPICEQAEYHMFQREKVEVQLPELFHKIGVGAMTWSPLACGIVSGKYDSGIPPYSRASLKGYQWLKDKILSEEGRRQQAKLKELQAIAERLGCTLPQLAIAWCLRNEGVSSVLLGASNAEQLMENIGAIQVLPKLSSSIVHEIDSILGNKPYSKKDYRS
Chain of Alpha-2C adrenergic receptor (Homo sapiens) (P18825 whole entry, looked up): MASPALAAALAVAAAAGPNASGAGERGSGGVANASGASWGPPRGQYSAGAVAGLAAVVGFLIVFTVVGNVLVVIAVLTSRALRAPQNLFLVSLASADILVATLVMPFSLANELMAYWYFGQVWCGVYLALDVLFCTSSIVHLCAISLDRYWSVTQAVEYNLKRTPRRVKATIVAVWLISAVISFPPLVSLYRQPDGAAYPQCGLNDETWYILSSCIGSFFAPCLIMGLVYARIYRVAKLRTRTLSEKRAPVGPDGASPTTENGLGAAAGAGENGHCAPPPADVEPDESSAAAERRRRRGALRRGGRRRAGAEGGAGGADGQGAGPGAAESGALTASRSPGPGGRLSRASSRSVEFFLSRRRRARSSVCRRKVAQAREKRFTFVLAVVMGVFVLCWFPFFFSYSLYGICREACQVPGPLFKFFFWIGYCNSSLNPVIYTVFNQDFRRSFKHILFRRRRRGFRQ

Consider `COCCN(C(=O)c1csnn1)C(C(=O)NC(C)(C)C)c1cccc(OC)c1` (stereo not given), for which the cell count in experiment [1] is 684. Moreover, the inhibition in experiment [1] is -1.7% (inactive); in experiment [3] it was 0.2% (inactive); in experiment [7], 17% (inactive); in experiment [8] it was 14.6% (inactive). In addition, the inhibition of aggregation in experiment [2] is -26.8% (inactive). For the same molecule, the results for the nuclei count in experiment [2] and in experiment [3] were 76.2% and 102%, respectively. Besides, the fluorescence slope in experiment [4] is -0.515 (inactive). Also, the NADPH fluorescence slope in experiment [5] is -2.6e-05 (inactive). Also, in experiment [6], the slope was 0.00595 (inactive).

With `COc1ccc(OCC(=O)N2CCN(C(=O)COc3ccc(Br)cc3)CC2)cc1`, the cell count in experiment [1] stood at 665. For the same molecule, the inhibition is -28.3% (inactive) in experiment [1], -13.6% (inactive) in experiment [3], 18% (inactive) in experiment [7] and 20.9% (inactive) in experiment [8]. Moreover, in experiment [2], the inhibition of aggregation is -4% (inactive). Further, the nuclei count in experiment [2] turned out to be 108%; in experiment [3] it was 103%. The fluorescence slope in experiment [4] is -0.486 (inactive). Moreover, the NADPH fluorescence slope in experiment [5] is -3.9e-05 (inactive). In experiment [6], the slope was 0.00463 (inactive).

As for `Cc1nnc(SCC(=O)Nc2cc(C(F)(F)F)ccc2N2CCOCC2)o1`, the cell count in experiment [1] turned out to be 271. The inhibition in experiment [1] was 0.2% (inactive); in experiment [3], -2.6% (inactive); in experiment [7] it was 10.8% (inactive); in experiment [8] it was 32.5% (inactive). Besides, the inhibition of aggregation in experiment [2] was 16.1% (inactive). The nuclei count in experiment [2] was determined as 99.1%; in experiment [3], 95.1%. In experiment [4], the fluorescence slope is -0.379 (inactive). For the same molecule, the NADPH fluorescence slope in experiment [5] is -3.9e-07 (inactive). In addition, the slope in experiment [6] is 0.00303 (inactive).

In the case of `O=C(NCC(=O)N(c1cnc2ccccc2c1)C(C(=O)NC1CCCC1)c1ccncc1)c1ccco1` (stereo not given), the cell count in experiment [1] worked out at 501. Moreover, the inhibition in experiment [1] was -7.1% (inactive); in experiment [3] it was -6.5% (inactive); in experiment [7], 15.1% (inactive); in experiment [8], 17.8% (inactive). For the same molecule, the inhibition of aggregation in experiment [2] was -3.6% (inactive). The nuclei count in experiment [2] turned out to be 102%; in experiment [3], 107%. The fluorescence slope in experiment [4] is -0.532 (inactive). Further, in experiment [5], the NADPH fluorescence slope was 5.2e-05 (inactive). The slope in experiment [6] was 0.00551 (inactive).

Regarding `CCOC(=O)c1ccc(S(=O)(=O)NC2CCCCCCC2)n1C`, the cell count in experiment [1] worked out at 583. Also, the inhibition was -1% (inactive) in experiment [1], -42.2% (inactive) in experiment [3], 17.3% (inactive) in experiment [7] and 23.7% (inactive) in experiment [8]. In addition, the inhibition of aggregation in experiment [2] is 3% (inactive). Besides, the nuclei count worked out at 95.7% in experiment [2] and 123% in experiment [3]. The fluorescence slope in experiment [4] was -0.614 (inactive). Further, the NADPH fluorescence slope in experiment [5] was 5e-06 (inactive). Besides, in experiment [6], the slope is 0.00591 (inactive).

As for `C=CCOc1nc(N(C)C)nc(N(C)C)n1`, the cell count in experiment [1] was 569. The inhibition in experiment [1] is 3.6% (inactive); in experiment [3] it was -138% (inactive); in experiment [7], 10.6% (inactive); in experiment [8], 10.6% (inactive). Further, the inhibition of aggregation in experiment [2] is -3.6% (inactive). For the same molecule, the nuclei count in experiment [2] was found to be 103%; in experiment [3], 96%. The fluorescence slope in experiment [4] is -0.595 (inactive). Moreover, in experiment [5], the NADPH fluorescence slope was -3.9e-05 (inactive). In experiment [6], the slope was 0.00356 (inactive).

Consider `CC(=O)c1cccc(NC(=O)CCOc2ccccc2)c1`, for which the cell count in experiment [1] was found to be 580. Moreover, the inhibition is 7.4% (inactive) in experiment [1], 1.3% (inactive) in experiment [3], -37.6% (inactive) in experiment [7] and -83.6% (inactive) in experiment [8]. Further, in experiment [2], the inhibition of aggregation was 6% (inactive). For the same molecule, the nuclei count in experiment [2] is 101%; in experiment [3], 119%. For the same molecule, the fluorescence slope in experiment [4] is -0.428 (inactive). Also, the NADPH fluorescence slope in experiment [5] was 4.3e-05 (inactive). For the same molecule, the slope in experiment [6] is 0.00322 (inactive).

In the case of `C=CCc1cc(OC)ccc1OCC(O)CN1CCN(c2ccc(OC)cc2)CC1` (stereo not given), in experiment [1], the cell count amounted to 402. Also, the inhibition in experiment [1] was 2.5% (inactive); in experiment [3] it was -16.2% (inactive); in experiment [7] it was 12.2% (inactive); in experiment [8] it was 22.6% (inactive). In experiment [2], the inhibition of aggregation is 1.9% (inactive). For the same molecule, the figures for the nuclei count in experiment [2] and in experiment [3] were 105% and 106%, respectively. Also, the fluorescence slope in experiment [4] is -0.629 (inactive). In experiment [5], the NADPH fluorescence slope is 7.7e-07 (inactive). The slope in experiment [6] is 0.00605 (inactive).

With `CCCCc1c(O)nc(N2CCN(Cc3ccccc3)CC2)[nH]c1=O`, the cell count in experiment [1] is 402. Besides, the inhibition in experiment [1] was -2.5% (inactive); in experiment [3] it was -61% (inactive); in experiment [7], 12.1% (inactive); in experiment [8] it was 13.6% (inactive). The inhibition of aggregation in experiment [2] was 9.1% (inactive). The nuclei count in experiment [2] was 97.1%; in experiment [3], 101%. For the same molecule, the fluorescence slope in experiment [4] was -0.343 (inactive). In addition, the NADPH fluorescence slope in experiment [5] is -4.3e-05 (inactive). For the same molecule, in experiment [6], the slope was 0.0053 (inactive).

Take `COc1ccc(C(=O)CSc2nnc(C3CCCCC3)n2N)c(OC)c1`: in experiment [1], the cell count was 419. For the same molecule, the inhibition is -11.9% (inactive) in experiment [1], 99.1% (active) in experiment [3], 10.3% (inactive) in experiment [7] and 11.5% (inactive) in experiment [8]. For the same molecule, in experiment [2], the inhibition of aggregation is 24.4% (inactive). Besides, the nuclei count came to 97.2% in experiment [2] and 89.1% in experiment [3]. Moreover, the fluorescence slope in experiment [4] is -0.612 (inactive). Besides, the NADPH fluorescence slope in experiment [5] was -2e-05 (inactive). Further, the slope in experiment [6] is 0.00551 (inactive).
